# Measured values reported in PubChem BioAssay (NCATS).
# Results filed as inconclusive are left out. Active and inactive are the calls of the source. Unless noted, calls follow the shape of the dose curve; as a rule, active = well fitted inhibition curve with a large enough effect; inconclusive = small, poorly fitted or top-dose-only effect; inactive = no such curve, though single readings can be large or run the other way.
# Key:
# [1] = qHTS profiling of the MIPE4 collection as inhibitors of Plasmodium falciparum (3D7) proliferation (AID 743344; call rule not given here;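 also: scaled between DMSO vehicle wells and 0.29 µM artemisinin as full inhibition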); details: P. falciparum 3D7 in erythrocytes, SYBR Green DNA fluorescence, 72 h; at 28.5 µM unless noted
# Method in brief: (§1)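 Erythrocytes infected with P. falciparum (0.3% parasitemia, 2.5% hematocrit) incubated with compounds 72 h at 37 C, 5% CO2. Lysis with saponin/Triton buffer containing SYBR Green I, overnight at room temperature in the dark; DNA fluorescence (485/535 nm) normalised to 0.29 uM artemisinin and DMSO.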
# [2] = qHTS profiling of the MIPE4 collection as inhibitors of Plasmodium falciparum (DD2) proliferation (AID 743345; call rule not given here); details: P. falciparum Dd2 in erythrocytes, SYBR Green DNA, 72 h; at 28.5 µM unless noted
# Method in brief: as §1
# [3] = qHTS profiling of the MIPE4 collection as inhibitors of Plasmodium falciparum (DD2) proliferation (Rep 2) (AID 743346; call rule not given here); details: P. falciparum Dd2 in erythrocytes, SYBR Green DNA, 72 h; at 28.5 µM unless noted
# Method in brief: as §1
# [4] = High-throughput drug toxicity screening in the BPDCN cell line Gen2.2 (AID 1224824; call rule not given here;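 also: cells exposed to compounds for 48 h before reading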); details: Gen2.2 BPDCN cells; at 45.8 µM (top of the series) unless noted
# Method in brief: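 Gen2.2, 500 cells/well, phenol red-free RPMI/10% FBS/Pen-Strep; 48 h cpd, 37 °C/5% CO2; CTG lum, 15 min RT. Norm: DMSO = 100%, bortezomib 9.2 uM final = 0%.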
# [5] = High-throughput drug toxicity screening in the BPDCN cell line Cal-1 (AID 1224825; call rule not given here); details: Cal-1 BPDCN cell viability, qHTS; at 45.8 µM (top of the series) unless noted
# Method in brief: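 Exponentially growing Cal-1 cells, 500 per well in phenol red-free RPMI with 10% FBS, were exposed to compounds for 48 h at 37 °C, 5% CO2. Viability was read by CellTiter-Glo luminescence and normalised to DMSO (100%) and 9.2 uM bortezomib (0%).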
# [6] = qHTS assay for measurement of the activity of small molecule inhibitors on Zika virus induced Caspase-3 activity in human iPSC derived neural progenitor cells (hNPCs) (AID 1224857); also: nearly all actives have a fitted effect of over 65% in size; also: potency is read from the fitted curve at half-maximal effect
# Method in brief: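 Zika virus (2 FFU/cell) infection of human iPSC-derived NPCs, 6 h, following 1 h compound preincubation. Read-out: Caspase-Glo 3/7 luminescence.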
# [7] = qHTS assay for measurement of the activity of small molecule inhibitors on Zika virus induced Caspase-3 activity in human astrocytoma cells (AID 1224859); also: potency is read from the fitted curve at half-maximal effect
# Method in brief: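 Caspase activation in ZIKV-infected SNB-19 cells (2 FFU/cell, 6 h) measured by Caspase-Glo 3/7 luminescence after 30 min RT; compound pre-incubated 1 h; normalised to uninfected and infected controls.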
# [8] = qHTS Screen of the MIPE 4.0 Collection Against Ewings Sarcoma (RDES) (AID 1259252); also: nearly all actives have a fitted effect of over 35% in size; also: potency is read from the fitted curve at half-maximal effect
# Method in brief: (§2)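 Here, cells in 5% FBS RPMI were exposed for two days (48 h) to compound dilutions added four hours after plating. ATP-based CellTiter-Glo luminescence measured viability, normalized to vehicle and no-cell blanks.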
# [9] = qHTS Screen of the MIPE 4.0 Collection Against Ewings Sarcoma (TC71) (AID 1259253); also: nearly all actives have a fitted effect of over 40% in size; also: potency is read from the fitted curve at half-maximal effect
# Method in brief: as §2
# [10] = qHTS Screen of the MIPE 4.0 Collection Against Ewings Sarcoma (EW8) (AID 1259255); also: nearly all actives have a fitted effect of over 35% in size; also: potency is read from the fitted curve at half-maximal effect;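 as to viability: 100% = DMSO-treated cells and 0% = medium-only wells without cells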
# Method in brief: as §2
# [11] = qHTS Screen of the MIPE 4.0 Collection Against Ewings Sarcoma (TC32) (AID 1259256); also: nearly all actives have a fitted effect of over 45% in size; also: potency is read from the fitted curve at half-maximal effect
# Method in brief: as §2
# [12] = qHTS profiling of the MIPE4 collection as inhibitors of Plasmodium falciparum (HB3) proliferation (AID 743347; call rule not given here;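 also: plate controls were DMSO vehicle wells for no effect and artemisinin wells for full effect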); details: P. falciparum HB3 in erythrocytes, SYBR Green DNA, 72 h; at 28.5 µM unless noted
# Method in brief: as §1
SMILES,"parasite growth, % of DMSO control [1]","parasite growth remaining, % of DMSO control (lower = more inhibition) [2]","parasite growth, % of control (lower = inhibition) [3]","cell viability, % of control (lower = more cytotoxic) [4]",viability (% of control) [5],Potency [6],Potency [7],Potency [8],Potency [9],Potency [10],Potency [11],"growth, % of control [12]"
CCOC(=O)[C@H](CCc1ccccc1)N[C@@H](C)C(=O)N1[C@@H](C(=O)O)C[C@H]2CCC[C@@H]21,8.54%,9.73%,14.6%,7.77%,4.82%,inactive,inactive,5.26 µM (active),14.8 µM (active),18.7 µM (active),16.6 µM (active),–
COc1ccc(Nc2nccc(NCCO)n2)cc1,67.2%,94.8%,83.3%,195%,111%,inactive,inactive,inactive,inactive,inactive,inactive,87.1%
C[C@H](NC(=O)C(C#N)=Cc1cccc(Br)n1)c1ccccc1,59.1%,86.2%,33.4%,5.54%,4.37%,inactive,inactive,16.6 µM (active),20.9 µM (active),16.6 µM (active),18.7 µM (active),22%
Cn1cc(-c2cnn3c(N)c(Br)c([C@H]4CCCNC4)nc23)cn1,7.85%,10.3%,8.07%,8.78%,14.4%,inactive,inactive,0.332 µM (active),0.118 µM (active),0.148 µM (active),0.187 µM (active),3.69%
COc1ccc(C=Cc2cc(OC)c(OC)c(OC)c2)cc1NC(=O)[C@H](N)CO,75.4%,75.1%,79.9%,6.82%,7.97%,inactive,inactive,0.0023 µM (active),0.0033 µM (active),0.0042 µM (active),inactive,85.5%
N[C@H]1CN(c2c(F)cc3c(=O)c(C(=O)O)cn(C4C[C@@H]4F)c3c2Cl)CC12CC2 (stereo partly specified),20.3%,24.5%,27.8%,92.2%,92.9%,inactive,inactive,inactive,inactive,inactive,0.0033 µM (active),10%
N#CC(=C(O)c1ccc(Cl)cc1Cl)c1nc2cc(Cl)ccc2c(=O)[nH]1,36.6%,99.7%,99%,34.3%,95.9%,inactive,inactive,inactive,inactive,inactive,inactive,74%
Cc1nc(NC(=O)N2CCC[C@@H]2C(N)=O)sc1-c1ccnc(C(C)(C)C(F)(F)F)c1,13.3%,36.1%,24%,21%,65.8%,inactive,inactive,1.48 µM (active),11.8 µM (active),23.5 µM (active),6.62 µM (active),5.19%
CNC(=O)c1cccc(-c2ccc3c(N4CCOC[C@H]4C)nc(N4CCOC[C@H]4C)nc3n2)c1,8.56%,17.5%,9.01%,20.8%,20.9%,inactive,inactive,0.0833 µM (active),0.0662 µM (active),0.0935 µM (active),0.059 µM (active),5.12%
CCN(CC)CCCCNc1ncc2c(n1)N(C)C(=O)N(c1c(Cl)c(OC)cc(OC)c1Cl)C2,25.2%,17.7%,23.7%,138%,50.4%,inactive,inactive,20.9 µM (active),20.9 µM (active),18.7 µM (active),20.9 µM (active),11.3%
COc1cccc2c1C(=O)c1c(O)c3c(c(O)c1C2=O)C[C@@](O)(C(=O)CO)C[C@@H]3O[C@H]1C[C@H](N)[C@H](OC2CCCCO2)[C@H](C)O1 (stereo partly specified),5.43%,7.89%,7.8%,5.53%,1.87%,inactive,inactive,1.18 µM (active),0.662 µM (active),0.166 µM (active),0.0037 µM (active),3.44%
O=C(C=CC=Cc1ccc2c(c1)OCO2)N1CCCCC1,87.5%,15.8%,123%,122%,101%,14.8 µM (active),10.5 µM (active),inactive,inactive,inactive,inactive,95%
Cc1cnn(C)c1C(=O)Nc1cc(Nc2ccc3c(C=Cc4ccccn4)n[nH]c3c2)ccc1F,4.63%,12.8%,19.1%,97.2%,10.9%,inactive,inactive,26.4 µM (active),16.6 µM (active),18.7 µM (active),20.9 µM (active),6.36%
N#CC(=Cc1ccc(O)c(O)c1)C(=O)NCc1ccccc1,42.9%,87.2%,51.8%,70.4%,45.8%,inactive,inactive,23.5 µM (active),23.5 µM (active),18.7 µM (active),20.9 µM (active),48.1%
CCc1cc(C(C)=NOCc2ccc(C3CCCCC3)c(C(F)(F)F)c2)ccc1CN1CC(C(=O)O)C1,6.45%,69.4%,41.3%,68%,19.7%,inactive,inactive,inactive,inactive,inactive,inactive,11.3%
Cc1ccccc1C(=O)Nc1ccc(C(=O)N2CCCC(O)c3cc(Cl)ccc32)c(C)c1 (stereo unspecified),22.8%,75.6%,46%,129%,104%,inactive,inactive,inactive,inactive,inactive,inactive,24.6%
